Records with an inconclusive call do not appear. The source made the active and inactive calls. Unless noted, calls follow the shape of the dose curve; as a rule, active = well fitted curve in the direction sought with a large enough effect in the repeat runs; inconclusive = weak or mixed curves; inactive = no such curve, though single readings can be large; an effect the other way counts as inactive or inconclusive.
Assays:
[1] = qHTS assay to identify small molecule antagonists of the glucocorticoid receptor (GR) signaling pathway - cell viability counter screen (AID 720693); also: nearly all actives have a fitted effect of over 55% in size
[2] = qHTS assay for identifying genotoxic compounds that show differential cytotoxicity against isogenic chicken DT40 cell lines with known DNA damage response pathways - wild type cell line (AID 743012); also: nearly all actives have a fitted effect of over 60% in size
In short: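 Cells (DT40 wild type, 300/well) are treated with DMSO-dissolved compounds after a ~0.5 h pre-incubation and kept 40 h at 37 C/5% CO2. Viability is then measured by CellTiter-Glo luminescence following 30 min at room temperature.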

[3] = qHTS assay for identifying genotoxic compounds that show differential cytotoxicity against isogenic chicken DT40 cell lines with known DNA damage response pathways - Rev3 mutant cell line (AID 743014); also: nearly all actives have a fitted effect of over 55% in size
[4] = qHTS assay for identifying genotoxic compounds that show differential cytotoxicity against isogenic chicken DT40 cell lines with known DNA damage response pathways - Rad54/Ku70 mutant cell line (AID 743015); also: nearly all actives have a fitted effect of over 60% in size
[5] = qHTS assay to identify small molecule antagonists of the androgen receptor (AR) signaling pathway - cell viability counter screen (AID 743033; also: nearly all actives have a fitted effect of over 45% in size)
[6] = qHTS assay to identify small molecule antagonists of the androgen receptor (AR) signaling pathway using the MDA cell line - cell viability counter screen (AID 743041; also: nearly all actives have a fitted effect of over 45% in size)
In short: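 R1881-driven MDA-kb2 AR-luc cells, 3,000/well, were dosed with library compounds for 16 h; cell health came from CellTiter-Fluor fluorescence in the reporter wells.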

[7] = qHTS assay to identify small molecule antagonists of the thyroid receptor (TR) signaling pathway - cell viability counter screen (AID 743064); also: nearly all actives have a fitted effect of over 50% in size
In short: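 Viability of T3-stimulated (1 nM final) GH3.TRE-Luc cells is measured by CellTiter-Fluor fluorescence after 23.5 h compound exposure at 37 °C plus 30 min reagent incubation.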

[8] = qHTS assay to identify small molecule antagonists of the thyroid receptor (TR) signaling pathway (AID 743065); also: nearly all actives have a fitted effect of over 55% in size
In short: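 Antagonism measured as loss of luciferase signal in GH3 cells stably carrying a TRE-luciferase reporter, co-treated with compound and T3 (1 nM final) for 23.5 h at 37 C. Viability was read in the same well by CellTiter-Fluor.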

[9] = system: thyroid hormone receptor (rat, GH3 cells); experiment: qHTS assay to identify small molecule agonists of the thyroid receptor (TR) signaling pathway (AID 743066; calls by dose curve)
[10] = target: Estrogen receptor (Homo sapiens) (UniProt P03372); experiment: qHTS assay to identify small molecule antagonists of the estrogen receptor alpha (ER-alpha) signaling pathway (AID 743069; active = well fitted curve in the direction sought with a large enough effect in the signal ratio in the repeat runs, not every such curve was filed as active; the % refers to the signal ratio)
In short: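 Compound effects are measured against 17beta-estradiol stimulation in HEK293 cells with a UAS-controlled beta-lactamase reporter for ER-alpha. Exposure lasts 18 hr at 37C; LiveBLAzer B/G FRET substrate follows for 2 hr at room temperature.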

[11] = qHTS assay to identify small molecule antagonists of the estrogen receptor alpha (ER-alpha) signaling pathway - cell viability counter screen (AID 743074; calls by dose curve;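 also: HEK293 cells carrying ER-alpha-UAS-bla reporter stimulated with 17beta-estradiol; nearly all actives have a fitted effect of over 45% in size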)
[12] = target: Estrogen receptor (Homo sapiens) (UniProt P03372); experiment: qHTS assay to identify small molecule agonists of the estrogen receptor alpha (ER-alpha) signaling pathway (AID 743075; calls by dose curve)
[13] = target: Estrogen receptor (Homo sapiens) (UniProt P03372); experiment: qHTS assay to identify small molecule agonists of the estrogen receptor alpha (ER-alpha) signaling pathway using the BG1 cell line (AID 743079); also: nearly all actives have a fitted effect of over 20% in size
[14] = qHTS assay to identify small molecule antagonists of the estrogen receptor alpha (ER-alpha) signaling pathway using the BG1 cell line (AID 743080; calls by dose curve;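 also: BG1 cells stimulated with 17beta-estradiol alongside compound; nearly all actives have a fitted effect of over 25% in size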)
In short: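 Luciferase inhibition measured with ONE-Glo after 30 min at RT in BG1Luc4E2 cells given test compounds and 17beta-estradiol for 21.5 h at 37 C; CellTiter-Fluor viability read in the same wells beforehand.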

[15] = qHTS assay to identify small molecule antagonists of the estrogen receptor alpha (ER-alpha) signaling pathway using the BG1 cell line - cell viability counter screen (AID 743081);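 also: compound given together with 17beta-estradiol as the ER stimulus; nearly all actives have a fitted effect of over 45% in size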
Aromatase (Homo sapiens) = Aromatase (Homo sapiens) (UniProt P11511); experiment: qHTS assay to identify aromatase inhibitors (AID 743083); also: nearly all actives have a fitted effect of over 55% in size
[16] = target: Androgen receptor (Homo sapiens) (UniProt P10275); experiment: qHTS assay to identify small molecule antagonists of the androgen receptor (AR) signaling pathway (AID 743035; active = well fitted inhibition curve with a large enough effect in the signal ratio in the repeat runs, not every such curve was filed as active; the % refers to the signal ratio)
In short: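 Antagonism is scored as loss of R1881-driven beta-lactamase reporter expression in HEK293 cells carrying the reporter under a UAS element, after 16 h co-treatment at 37C and a 2 h room-temperature FRET substrate read.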

[17] = target: Androgen receptor (Homo sapiens) (UniProt P10275); experiment: qHTS assay to identify small molecule agonists of the androgen receptor (AR) signaling pathway (AID 743036; active = well fitted activation curve with a large enough effect in the signal ratio in the repeat runs, with a control signal flat, not every such curve was filed as active; the % refers to the signal ratio)
In short: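 Screening used 2,000 AR-bla HEK293 cells per well, treated 16 h at 37C with test compounds in DMSO alongside positive and DMSO-only controls; beta-lactamase activity was then read by LiveBLAzer B/G FRET fluorescence after 2 h at room temperature.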

[18] = target: Androgen receptor (Homo sapiens) (UniProt P10275); experiment: qHTS assay to identify small molecule agonists of the androgen receptor (AR) signaling pathway using the MDA cell line (AID 743040; also: nearly all actives have a fitted effect of over 20% in size); settings: MDA-kb2 AR-luc cells, MMTV luciferase, 16 h; activity change: at 70.3 µM (top of the series)
In short: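 After a 5 h incubation at 37C and 0% CO2, MDA-kb2 reporter cells were dosed with compounds in DMSO and kept 16 h under the same conditions. Luciferase activity was then read as luminescence with ONE-Glo.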

[19] = target: Androgen receptor (Homo sapiens) (UniProt P10275); experiment: qHTS assay to identify small molecule antagonists of the androgen receptor (AR) signaling pathway using the MDA cell line (AID 743042; also: nearly all actives have a fitted effect of over 55% in size)
In short: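 Antagonist mode: compounds plus R1881 agonist added to MDA-kb2 AR-luc cells, incubated 16 h at 37C. Luciferase reporter luminescence quantified, with multiplexed CellTiter-Fluor readout for cell viability.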

Measured: Potency

Sequence of Estrogen receptor (Homo sapiens) (P03372 whole entry, looked up): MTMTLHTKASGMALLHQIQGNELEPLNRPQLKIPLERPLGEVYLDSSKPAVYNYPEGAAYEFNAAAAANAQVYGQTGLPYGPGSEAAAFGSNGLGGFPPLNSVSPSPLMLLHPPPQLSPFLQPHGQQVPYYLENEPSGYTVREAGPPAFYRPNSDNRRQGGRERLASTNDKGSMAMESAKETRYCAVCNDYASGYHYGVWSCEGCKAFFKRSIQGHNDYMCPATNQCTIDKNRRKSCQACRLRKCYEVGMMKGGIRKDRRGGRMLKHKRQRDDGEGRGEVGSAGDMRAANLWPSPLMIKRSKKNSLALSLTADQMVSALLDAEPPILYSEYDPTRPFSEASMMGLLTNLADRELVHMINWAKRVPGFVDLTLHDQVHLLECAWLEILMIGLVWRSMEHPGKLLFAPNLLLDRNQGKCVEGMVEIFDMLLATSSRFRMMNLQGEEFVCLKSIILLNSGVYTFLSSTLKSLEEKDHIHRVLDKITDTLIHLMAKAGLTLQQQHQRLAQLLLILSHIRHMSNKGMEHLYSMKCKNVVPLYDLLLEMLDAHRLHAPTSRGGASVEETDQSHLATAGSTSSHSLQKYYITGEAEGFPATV
Sequence of Aromatase (Homo sapiens) (P11511 whole entry, looked up): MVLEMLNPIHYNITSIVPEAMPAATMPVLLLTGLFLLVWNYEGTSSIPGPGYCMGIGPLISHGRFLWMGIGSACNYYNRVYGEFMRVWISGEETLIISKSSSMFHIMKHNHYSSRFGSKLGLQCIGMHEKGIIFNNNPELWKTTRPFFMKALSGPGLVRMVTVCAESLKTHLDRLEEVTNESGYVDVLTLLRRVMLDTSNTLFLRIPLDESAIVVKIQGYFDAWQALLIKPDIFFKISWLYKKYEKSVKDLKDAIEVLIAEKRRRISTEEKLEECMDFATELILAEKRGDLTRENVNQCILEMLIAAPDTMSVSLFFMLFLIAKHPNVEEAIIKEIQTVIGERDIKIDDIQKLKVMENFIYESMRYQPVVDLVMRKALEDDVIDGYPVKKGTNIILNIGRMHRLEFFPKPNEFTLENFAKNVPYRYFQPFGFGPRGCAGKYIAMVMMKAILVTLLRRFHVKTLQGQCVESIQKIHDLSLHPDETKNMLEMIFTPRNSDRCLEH
Sequence of Androgen receptor (Homo sapiens) (P10275 whole entry, looked up): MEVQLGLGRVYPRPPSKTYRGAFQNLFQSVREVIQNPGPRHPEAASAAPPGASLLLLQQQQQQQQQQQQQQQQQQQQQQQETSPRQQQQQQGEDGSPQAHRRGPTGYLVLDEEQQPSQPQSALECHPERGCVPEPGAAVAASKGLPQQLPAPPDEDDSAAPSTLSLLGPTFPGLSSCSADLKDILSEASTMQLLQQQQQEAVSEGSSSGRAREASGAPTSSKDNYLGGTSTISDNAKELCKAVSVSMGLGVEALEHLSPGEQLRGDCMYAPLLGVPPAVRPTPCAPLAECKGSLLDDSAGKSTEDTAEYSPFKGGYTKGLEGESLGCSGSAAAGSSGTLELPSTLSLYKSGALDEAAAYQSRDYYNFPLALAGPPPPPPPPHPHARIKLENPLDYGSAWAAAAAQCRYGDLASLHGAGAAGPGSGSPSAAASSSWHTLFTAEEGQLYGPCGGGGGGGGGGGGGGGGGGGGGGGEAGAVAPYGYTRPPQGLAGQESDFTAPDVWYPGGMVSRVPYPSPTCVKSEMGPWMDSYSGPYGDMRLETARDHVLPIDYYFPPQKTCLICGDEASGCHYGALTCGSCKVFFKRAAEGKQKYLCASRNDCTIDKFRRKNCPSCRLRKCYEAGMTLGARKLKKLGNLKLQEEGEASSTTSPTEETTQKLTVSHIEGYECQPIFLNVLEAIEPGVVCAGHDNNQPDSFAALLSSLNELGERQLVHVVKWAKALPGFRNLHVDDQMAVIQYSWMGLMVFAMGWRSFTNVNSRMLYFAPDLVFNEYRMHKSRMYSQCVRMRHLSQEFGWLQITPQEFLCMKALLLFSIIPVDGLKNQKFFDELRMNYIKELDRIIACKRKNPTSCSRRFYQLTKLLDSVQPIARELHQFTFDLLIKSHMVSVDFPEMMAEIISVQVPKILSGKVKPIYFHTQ

Cc1ccccc1[N+](=O)[O-]
not listed: [16] | [17] | [18] | [19]
inactive: all other assays above

CCOc1cc(C=O)ccc1O
inactive: [1] | [2] | [3] | [4] | [5] | [6] | [7] | [8] | [9] | [11] | [15]

C=C(C)C(=O)OCC1CO1 (stereo not drawn)
not listed: [10] | [16] | [17] | [18] | [19]
inactive: all other assays above

NC(=S)Nc1ccccc1
not listed: [10] | [16] | [17] | [18] | [19]
inactive: all other assays above

Nc1ccc(Cl)c(Cl)c1
not listed: [10] | [12] | [13] | [14] | [16] | [17] | [18] | [19]
inactive: all other assays above

N#CCCCl
inactive: [1] | [2] | [3] | [4] | [5] | [6] | [7] | [8] | [9] | [11] | [15]

COP(=O)(OC)OC
not listed: [10] | [11]
inactive: all other assays above

O=S(=O)(Oc1ccc(Cl)cc1)c1ccc(Cl)cc1
not listed: [10] | [16] | [17] | [18] | [19]
inactive: all other assays above
